Rows were chosen to be rich in hits. Some 19% of all compounds tested hit in one or more screens of this group.
S-ASM inh = Inhibitors of Secretory Acid Sphingomyelinase (S-ASM): qHTS. 340,000 compounds, 0.006% hits. Sphingomyelin phosphodiesterase (Homo sapiens), P17405. Potency, µM (series often up to 57.5 µM), for the others: top-dose activity change, negative = inhibition, actives largely listed as inhibitors. placental ASM, HMU-PC fluorogenic substrate, 60 min. AID 504937, 2011; further: potency means the concentration at half of the fitted maximal effect
Target sequence (P17405 47-631 limits assumed): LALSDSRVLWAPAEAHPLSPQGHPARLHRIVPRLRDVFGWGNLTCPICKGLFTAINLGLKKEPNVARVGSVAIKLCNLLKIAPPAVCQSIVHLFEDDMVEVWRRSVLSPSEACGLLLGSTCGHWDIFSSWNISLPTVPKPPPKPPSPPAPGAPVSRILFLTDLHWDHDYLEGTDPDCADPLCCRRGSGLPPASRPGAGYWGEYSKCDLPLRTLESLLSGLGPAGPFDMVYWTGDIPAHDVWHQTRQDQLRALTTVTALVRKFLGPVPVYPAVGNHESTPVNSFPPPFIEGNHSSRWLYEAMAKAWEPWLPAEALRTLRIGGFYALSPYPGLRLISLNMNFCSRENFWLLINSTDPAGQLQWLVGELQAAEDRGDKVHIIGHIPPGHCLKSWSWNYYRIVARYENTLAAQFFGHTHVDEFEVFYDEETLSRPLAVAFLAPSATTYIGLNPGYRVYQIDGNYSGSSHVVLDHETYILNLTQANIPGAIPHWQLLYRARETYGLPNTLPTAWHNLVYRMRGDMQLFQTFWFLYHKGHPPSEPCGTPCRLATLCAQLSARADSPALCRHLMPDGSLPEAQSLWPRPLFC
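HMU-PC0 cleavage (9 uM final) by human placental ASM, 60 min at 37 °C following 10 min compound exposure at RT; stopped at pH 10, fluorescence Ex 386/Em 447 nm.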
TGFb inhibitor = qHTS for Inhibitors of TGF-b; 410,000 compounds, 1.2% hits; Potency, µM (series often up to 46.1 µM), without a hit: at the highest dose activity, negative = inhibition, most hits filed as inhibitors; AID 588855, 2011; HepG2 CAGA-GFP TGF-b/SMAD3 reporter, GFP fluorescence, 18 h; TGF-beta stimulated, 500 pg/mL final; further: potency means the concentration at half of the fitted maximal effect; on the % scale 0 is the no-effect control and ±100 the full control effect; nearly all actives have a fitted effect of over 65% in size
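Cell-based qHTS in HEPG2 carrying a CAGA-GFP Smad reporter; compounds added before 500 pg/mL final TGF-beta, 18 h incubation at 37 degrees C, GFP fluorescence quantified per cell by imaging cytometry.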
TDP1 cell CPT = qHTS for Inhibitors of human tyrosyl-DNA phosphodiesterase 1 (TDP1): qHTS in cells in presence of CPT; chicken DT40 Tdp1-/-;hTDP1 cells + 20 nM CPT, ATP luminescence, 48 h; Potency, µM (series often up to 46.2 µM), for the others: at the top dose activity change, negative = growth inhibition, usual class: inhibitors; 420,000 compounds, 12% hits; AID 686979, 2013; further: potency means the concentration at half of the fitted maximal effect; on the % scale 0 is the no-effect control and ±100 the full control effect; nearly all actives have a fitted effect of over 55% in size
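Chicken DT40 Tdp1-/- cells stably complemented with human TDP1 were seeded at 400 cells/well in medium containing 20 nM camptothecin, exposed to pin-transferred compounds, and grown at 37 °C for at least 48 hr. Viability was read as ATP luminescence.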
TDP1 cell noCPT = qHTS for Inhibitors of human tyrosyl-DNA phosphodiesterase 1 (TDP1): qHTS in cells in absence of CPT. DT40 Tdp1-/- hTDP1 cells, no CPT, ATP luminescence, 48 h. 420,000 compounds, 15% hits. Potency, µM (top dose mostly 46.2 µM), inactives show at the highest dose activity change, negative = growth inhibition, actives largely listed as inhibitors; further: potency means the concentration at half of the fitted maximal effect; on the % scale 0 is the no-effect control and ±100 the full control effect; nearly all actives have a fitted effect of over 55% in size
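Growth of hTDP1-complemented DT40 Tdp1-knockout cells is measured by ATP luminescence after at least 48 hr compound exposure at 37 °C, with DMSO substituting for the 20 nM CPT used in the parallel screen.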
HepG2 tox = qHTS for Inhibitors of TGF-b: Cytotox Counterscreen; HepG2 CAGA-GFP viability, ATP luminescence, 18 h; Potency, µM (doses to about 46.1 µM), inactives show at the top dose activity change, negative = cytotoxicity, most hits filed as cytotoxic; 410,000 compounds, 0.76% hits; further: potency means the concentration at half of the fitted maximal effect
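CellTiter-Glo luminescence gave cytotoxicity after 18 hours at 37 degrees C. The cells were HepG2 CAGA-GFP in 1% FBS DMEM, stimulated with 500 pg/mL TGF-beta after compound addition. %Activity was normalised to no-cell wells (complete cell-killing) and DMSO (no toxicity), and curves were fitted and classified.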
IL1B secr inh = qHTS for Inhibitors of Inflammasome Signaling: IL-1-beta AlphaLISA Primary Screen; activity change, % at 57.5 µM; THP-1 LPS/ATP IL-1B secretion, AlphaLISA, 16 h; hits give low values; 360,000 compounds, 4.7% hits; in the data active means activity change below about -50%; inconclusive means mostly about -30% to -49%; further: on the % scale 0 is the no-effect control and ±100 the full control effect
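THP-1 cells pretreated 1 hr with compounds (up to 57.5 uM final), then stimulated with LPS (250 ng/mL final) plus ATP (1.25 mM final); secreted IL-1B measured by AlphaLISA after 16 hr, decreased signal indicating inhibition.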
Starred values were filed as active, the others as inactive; ? = inconclusive; nt = no result shown; [ ] = remark or other dose. Unless noted, the call rests on the fitted dose curve; in most records, active means well fitted curve in the direction sought with a large enough effect; inconclusive means small, poorly fitted or top-dose-only effect, or another doubt; inactive means no such curve, though single readings can be large; an effect the other way counts as inactive or inconclusive.

SMILES	S-ASM inh	TGFb inhibitor	TDP1 cell CPT	TDP1 cell noCPT	HepG2 tox	IL1B secr inh
O=C1OCC/C1=C\c1ccc(O)cc1	13.2%	14.5%	-13.0%	-17.0%	-5.9%	3.7
Cc1ccc(C)c(Cn2c3ccccc3c3cnn(CC(=O)NC4CCC(C)CC4)c(=O)c32)c1 (stereo unspecified)	nt	5.1%	10.3µM*	13µM*	-7.1%	nt
C/C(=C\C(=O)c1ccc(C)o1)Nc1ccc2c(c1)OCO2	2.8%	11.6%	-7.3%	-18.0%	-2.9%	41.4
O=C(NCc1ccc2c(c1)OCO2)c1cc2n(n1)C(C(F)(F)F)CC(c1ccc3c(c1)OCO3)N2 (stereo unspecified)	-7.8%	-18.8%	?	-14.2%	1.8%	0.0
CC(=O)OCC(=O)Nc1c(C)cccc1C	-2.2%	1.4%	-2.8%	12.9%	-20.5%	-9.6
N#Cc1c(C(F)(F)F)cc(-c2ccccc2)nc1SCCN1CCOCC1	1.5%	1.3%	20.6µM*	?	-4.8%	-15.8
O=C(Nc1nccs1)c1cccc2ccccc12	-11.3%	18.8%	-7.3%	-0.1%	33.0%	34.1
Cc1ccc(NC(=O)CCC(=O)NNC(=O)c2ccccc2)c(C)c1	-2.9%	2.3%	-1.8%	3.0%	3.9%	-10.7
O=C(NC1CC1)c1sc2cc([N+](=O)[O-])ccc2c1Cl	-2.9%	2.0%	-6.3%	?	-27.5%	-4.6
O=C(Nc1ccc(Cl)cc1)c1cccc(N2C(=O)C3C4CCC(C4)C3C2=O)c1 (stereo unspecified)	-1.9%	-9.3%	?	14.6µM*	-8.6%	-15.0
O=C(CCCC(=O)Nc1cccc(Br)c1)N/N=C/c1cc([N+](=O)[O-])ccc1O	-7.8%	?	5.8µM*	5.17µM*	-36.2%	45.6
O=C(CCC(=O)c1cccs1)NCc1ccc(Cl)cc1	15.5%	20.8%	2.0%	-19.7%	-8.9%	27.6
CCCN1CCN(CCCNC(=O)CN2C(=O)c3cccnc3Oc3ccc(C)cc32)CC1	3.1%	0.5%	-8.8%	21.5%	-5.4%	4.1
Cc1nc2ncnn2c(C)c1CCC(=O)NCCc1ccccc1	3.8%	-6.8%	?	-26.5%	-7.4%	3.2
CCc1cc2c3c([nH]c2cc1S(=O)(=O)N1CCC2(CC1)OCCO2)CCCC3=O	-2.3%	-8.1%	23.1µM*	16.4µM*	-12.0%	-15.7
CC1CCC(NC(=O)C2(C)Cc3ccccc3C(=O)N2Cc2ccccc2Cl)CC1 (stereo unspecified)	nt	nt	?	23.1µM*	0.2%	nt
COc1ccccc1Nc1c2c(nc3ccccc13)CCC2	-2.6%	17.8µM*	18.4µM*	16.4µM*	-26.6%	5.0
COC(=O)c1ccc(OC)c(CSc2nnc(-c3ccc(C(C)(C)C)cc3)o2)c1	-3.6%	-8.3%	16.4µM*	20.6µM*	-21.5%	-2.9
Cc1c(CCO)sc[n+]1CCc1ccccc1	nt	-9.2%	?	6.8%	0.9%	nt
COC(=O)c1cc(Br)c(=O)n(CCC2=CCCCC2)c1	1.4%	0.5%	20.6µM*	?	-4.6%	16.7
Cc1cc2c(cc1C)-n1nnnc1C(N1CCN(c3ccccc3F)CC1)C(=O)N2 (stereo unspecified)	nt	nt	18.4µM*	18.4µM*	nt	7.3

Bioassay records (PubChem BioAssay)
